Data as given in the supplement of paper PMC7156485.
± gives the standard deviation of the averaged measurements.

Columns and labels:
Conditions in all cases: concentration: 10 µM; 24 h
[1] = system: HCC1569; assay: cell number relative to DMSO (% of DMSO); higher = more cells (less growth inhibition / toxicity)
Summary of the method: (§1)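 H1.0 nuclear intensity or cell number is stated as percent of the plate control, based on the median of replicates, and HCC1569 values were smoothed for positional effects. These came from HCC1569 and TDF cells treated with compounds at 10 µM for 24 h at 37 °C in triplicate, then fixed in 3.7% formaldehyde and stained with a rabbit anti-H1.0 antibody, an AlexaFluor 647 secondary and DAPI.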

[2] = system: TDF; assay: as above
Summary of the method: as §1

[3] = system: TDF; assay: H1.0 immunofluorescence intensity relative to DMSO (% of DMSO); higher = stronger H1.0 induction, active = 120 or more
Summary of the method: as §1

[4] = system: HCC1569; assay: H1.0 immunofluorescence intensity relative to DMSO (% of DMSO); higher = stronger H1.0 induction, active = 140 or more
Summary of the method: as §1
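Throughout, for H1.0 immunofluorescence intensity relative to DMSO: TDF is a line of transformed human dermal fibroblasts of mesenchymal origin.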
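Throughout, for cell number relative to DMSO: TDF denotes transformed human dermal fibroblasts of mesenchymal origin.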

Q: `COC(=O)Nc1nc2ccc(C(=O)c3ccccc3)cc2[nH]1` [Mebendazol] was tested. Which cell number [1] did it give?
A: Its cell number is 69.2.

Q: And the cell number [2]?
A: The cell number was 11.6.

Q: What about the H1.0 immunofluorescence intensity [3] of the same molecule?
A: The H1.0 immunofluorescence intensity was 188 (active).

Q: What about the H1.0 immunofluorescence intensity [4] of the same molecule?
A: The H1.0 immunofluorescence intensity was 127 (inactive).

Q: What does the source list for `NS(=O)(=O)c1cc(C2(O)NC(=O)c3ccccc32)ccc1Cl` (stereo not given)?
A: cell number [1]: 101; cell number [2]: 98.1; H1.0 immunofluorescence intensity [3]: 96.1 (inactive); H1.0 immunofluorescence intensity [4]: 104 (inactive)

Q: With `O=C(O)c1ccc(SC2=NS(=O)(=O)c3ccccc32)cc1` [4-((1,1-dioxidobenzo[d]isothiazol-3-yl)thio)benzoic acid] as the molecule, how does the cell number [1] read?
A: The cell number was 100.

Q: What about the cell number [2] of the same molecule?
A: The cell number was 107.

Q: And the H1.0 immunofluorescence intensity [3]?
A: Its H1.0 immunofluorescence intensity is 93.5 (inactive).

Q: And the H1.0 immunofluorescence intensity [4]?
A: The H1.0 immunofluorescence intensity was 98.7 (inactive).

Q: How did the cell number [1] turn out when `O=c1cc(-c2ccc(O)cc2)oc2cc(O)c(C3OC(CO)C(O)C(O)C3O)c(O)c12` (stereo not given) [Isovitexin] was run?
A: Its cell number is 99.9.

Q: What about the cell number [2] of the same molecule?
A: The cell number was 109.

Q: What about the H1.0 immunofluorescence intensity [3] of the same molecule?
A: Its H1.0 immunofluorescence intensity is 94.3 (inactive).

Q: And the H1.0 immunofluorescence intensity [4]?
A: The H1.0 immunofluorescence intensity was 88.1 (inactive).

Q: What does the source list for `O=c1[nH]c(=O)n([C@H]2C[C@H](O)[C@@H](CO)O2)cc1/C=C/Br` [(E)-5-(2-Bromovinyl)-2'-deoxyuridine]?
A: cell number [1]: 104; cell number [2]: 100; H1.0 immunofluorescence intensity [3]: 97.3 (inactive); H1.0 immunofluorescence intensity [4]: 87.7 (inactive)

Q: Which cell number [1] does the source give for `C=CC(C)(O)CCC1C(C)(O)CCC2C(C)(C)CCCC21C` (stereo not given) [Sclareol] here?
A: The cell number was 105.

Q: What about the cell number [2] of the same molecule?
A: Its cell number is 90.1.

Q: And the H1.0 immunofluorescence intensity [3]?
A: The H1.0 immunofluorescence intensity was 105 (inactive).

Q: What about the H1.0 immunofluorescence intensity [4] of the same molecule?
A: The H1.0 immunofluorescence intensity was 94.7 (inactive).

Q: With `Nc1nnc(-c2cccc(Cl)c2Cl)c(N)n1` [Lamotrigine] as the molecule, how does the cell number [1] read?
A: The cell number was 99.6 ± 2.1.

Q: And the cell number [2]?
A: Its cell number is 105 ± 2.

Q: And the H1.0 immunofluorescence intensity [3]?
A: Its H1.0 immunofluorescence intensity is 87.7 (inactive).

Q: What about the H1.0 immunofluorescence intensity [4] of the same molecule?
A: The H1.0 immunofluorescence intensity was 101 (inactive).

Q: With `CCCCCC(O)C=CC1=C(CC=CCCCC(=O)O)C(=O)CC1` (stereo not given) [Prostaglandin B2] as the molecule, how does the cell number [1] read?
A: The cell number was 109.

Q: And the cell number [2]?
A: Its cell number is 109.

Q: What about the H1.0 immunofluorescence intensity [3] of the same molecule?
A: Its H1.0 immunofluorescence intensity is 92 (inactive).

Q: And the H1.0 immunofluorescence intensity [4]?
A: Its H1.0 immunofluorescence intensity is 97.4 (inactive).

Q: Which cell number [1] does the source give for `O=c1cc(-c2ccc(O)c(O)c2)oc2cc(O)cc(O)c12` [Luteolin] here?
A: The cell number was 74.6 ± 15.

Q: And the cell number [2]?
A: The cell number was 62.6 ± 57.

Q: And the H1.0 immunofluorescence intensity [3]?
A: The H1.0 immunofluorescence intensity was 124 (active).

Q: What about the H1.0 immunofluorescence intensity [4] of the same molecule?
A: The H1.0 immunofluorescence intensity was 120 (inactive).

Q: With `CC1=c2[nH]c3c(c2CCN1)C=CC(=O)C=3.Cl.O.O` as the molecule, how does the cell number [1] read?
A: The cell number was 98.2.

Q: And the cell number [2]?
A: Its cell number is 89.

Q: What about the H1.0 immunofluorescence intensity [3] of the same molecule?
A: Its H1.0 immunofluorescence intensity is 97.7 (inactive).

Q: And the H1.0 immunofluorescence intensity [4]?
A: Its H1.0 immunofluorescence intensity is 144 (active).

Q: Which results are given for `O=C1C(=Cc2ccc(O)c(O)c2)Oc2c1ccc(OC1OC(CO)C(O)C(O)C1O)c2O` (stereo not given) [Maritimein]?
A: cell number [1]: 99.5; cell number [2]: 94.8; H1.0 immunofluorescence intensity [3]: 102 (inactive); H1.0 immunofluorescence intensity [4]: 99.6 (inactive)

Q: For `Br.CN1C2CCC1CC(OC(=O)C(O)c1ccccc1)C2` (racemic) [DL-Homatropine hydrobromide], which cell number [1] is on record?
A: The cell number was 106.

Q: And the cell number [2]?
A: Its cell number is 109.

Q: And the H1.0 immunofluorescence intensity [3]?
A: The H1.0 immunofluorescence intensity was 91.5 (inactive).

Q: What about the H1.0 immunofluorescence intensity [4] of the same molecule?
A: Its H1.0 immunofluorescence intensity is 85.8 (inactive).

Q: `CCOC(=O)[C@H](CCc1ccccc1)N[C@@H](C)C(=O)N1C(=O)N(C)C[C@H]1C(=O)O.Cl` was tested. Which cell number [1] did it give?
A: The cell number was 107.

Q: What about the cell number [2] of the same molecule?
A: Its cell number is 99.6.

Q: What about the H1.0 immunofluorescence intensity [3] of the same molecule?
A: The H1.0 immunofluorescence intensity was 100 (inactive).

Q: What about the H1.0 immunofluorescence intensity [4] of the same molecule?
A: Its H1.0 immunofluorescence intensity is 92.3 (inactive).

Q: Which results are given for `C=CCCCCCCCCCCC(=O)O` [12-Tridecenoic acid]?
A: cell number [1]: 99.7; cell number [2]: 91.7; H1.0 immunofluorescence intensity [3]: 106 (inactive); H1.0 immunofluorescence intensity [4]: 98.7 (inactive)

Q: What does the source list for `Cl.Cn1c(=O)c(Oc2ccc(F)cc2F)cc2cnc(NC3CCOCC3)nc21`?
A: cell number [1]: 99.9; cell number [2]: 99.2; H1.0 immunofluorescence intensity [3]: 89 (inactive); H1.0 immunofluorescence intensity [4]: 102 (inactive)

Q: Which results are given for `CC(=O)NC(CSCC=C(C)CCC=C(C)CCC=C(C)CCC=C(C)C)C(=O)O` (stereo not given)?
A: cell number [1]: 102; cell number [2]: 98.3; H1.0 immunofluorescence intensity [3]: 105 (inactive); H1.0 immunofluorescence intensity [4]: 95.9 (inactive)

Q: Which cell number [1] does the source give for `Cc1nc2c([nH]1)c(=O)n(C)c(=O)n2Cc1ccco1` [Furafylline] here?
A: Its cell number is 103 ± 5.7.

Q: And the cell number [2]?
A: The cell number was 107 ± 11.

Q: And the H1.0 immunofluorescence intensity [3]?
A: The H1.0 immunofluorescence intensity was 94.5 (inactive).

Q: What about the H1.0 immunofluorescence intensity [4] of the same molecule?
A: Its H1.0 immunofluorescence intensity is 103 (inactive).

Q: With `CCCCCCCCCCCCCCCCCCCC(=O)O` [Eicosanoic acid] as the molecule, how does the cell number [1] read?
A: Its cell number is 99.8.

Q: And the cell number [2]?
A: Its cell number is 102.

Q: What about the H1.0 immunofluorescence intensity [3] of the same molecule?
A: Its H1.0 immunofluorescence intensity is 102 (inactive).

Q: What about the H1.0 immunofluorescence intensity [4] of the same molecule?
A: Its H1.0 immunofluorescence intensity is 101 (inactive).

Q: What does the source list for `Cc1cc(C)c(NC(=O)CC(CC(=O)[O-])c2cccc3ccccc23)c(C(=O)N2CCC3(CCCC3)CC2)c1.[Na+]` (stereo not given)?
A: cell number [1]: 105; cell number [2]: 102; H1.0 immunofluorescence intensity [3]: 101 (inactive); H1.0 immunofluorescence intensity [4]: 99.8 (inactive)

Q: Which results are given for `O=c1c(O)c(-c2ccccc2O)oc2cc(O)cc(O)c12` [Datiscetin]?
A: cell number [1]: 101; cell number [2]: 106; H1.0 immunofluorescence intensity [3]: 92.1 (inactive); H1.0 immunofluorescence intensity [4]: 87.7 (inactive)
